# Bioassay records (PubChem BioAssay)
# RORg inh – inhibitors of mouse ROR gamma transcriptional activity; P51450; Drosophila S2 Gal4-RORgamma UAS-luciferase reporter, 20 h; Potency, µM (titrated, usually from 53.6 µM), hits mostly inhibitors; actives 5.4% (n = 310,000); AID 2551; further: nearly all actives have a fitted effect of over 60% in size
#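 A Gal4/UAS one-hybrid system in insect cells: metallothionein-promoter Gal4–ROR gamma fusion plus Photinus luciferase reporter. Copper sulfate 700 uM final, 20 hr ambient incubation, luminescent detection after 10 min with reagent.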
# TSHR antagonist – human thyrotropin receptor antagonism. TSHR-expressing cells, TSH-stimulated cAMP HTRF, 2 h; hits give low values. activity change, negative = inhibition, % at 11.5 µM. actives 0.2% (n = 330,000). P16473;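 active means activity change below a set negative limit, meaning inhibition stronger than a set level, cut at about -70% in these data; inconclusive means activity change between two set negative limits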
#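 Cell-based HTRF cAMP assay; TSHR cells + compound, TSH EC80 (4nM final), 2 h, 37 deg C. Lysis with anti-cAMP cryptate and cAMP-d2, 30 min RT, read 665/620 nm.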
# ELG1 repair inh – blocks ELG1-dependent DNA repair in HEK293T cells; actives 2.3% (n = 330,000); Potency, µM (highest dose often 46.1 µM), usual class: inhibitors; HEK293T ELG1-luciferase reporter, luminescence, 16 h; DNA damage induced by 5-fluorouridine; further: nearly all actives have a fitted effect of over 55% in size
#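 In this reporter screen, reduction of luminescence relative to DMSO vehicle indicated activity. Compounds and 5-fluorouridine were added together to 2,000 cells per well, incubated for 16 hr at 37 °C, then developed with ONE-Glo.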
# B2AR arrestin – agonists driving beta-arrestin recruitment to human beta2-adrenergic receptor; P07550; beta-arrestin recruitment to beta2AR, cell-based reporter; Potency, µM (top dose mostly 46.1 µM), usual class: activators; actives 0.02% (n = 330,000); AID 492947; further: nearly all actives have a fitted effect of over 65% in size
# Target sequence (P07550 whole entry, looked up): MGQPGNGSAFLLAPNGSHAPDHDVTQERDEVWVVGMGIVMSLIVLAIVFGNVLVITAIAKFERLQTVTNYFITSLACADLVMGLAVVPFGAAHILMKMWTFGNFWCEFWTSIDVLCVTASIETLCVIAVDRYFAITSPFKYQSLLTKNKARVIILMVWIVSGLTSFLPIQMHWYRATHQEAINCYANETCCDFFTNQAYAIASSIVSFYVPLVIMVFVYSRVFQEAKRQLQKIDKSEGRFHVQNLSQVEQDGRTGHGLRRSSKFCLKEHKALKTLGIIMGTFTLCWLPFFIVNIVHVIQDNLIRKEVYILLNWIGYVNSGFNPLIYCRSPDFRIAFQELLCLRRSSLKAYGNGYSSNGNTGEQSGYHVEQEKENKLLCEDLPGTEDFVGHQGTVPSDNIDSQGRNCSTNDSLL
# Gal4-VP16 FLuc – Gal4-VP16 reporter inhibition counter-screen. Drosophila S2 Gal4-VP16 UAS-luciferase, luminescence, 20 h. Potency, µM (titrated, usually from 53.6 µM), usual class: inhibitors. actives 3.5% (n = 310,000). AID 2546;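 further: Gal4-VP16 expression switched on by copper sulfate through the metallothionein promoter; nearly all actives have a fitted effect of over 50% in size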
# Hits are given with their value; 0 = inactive; ? = inconclusive; - = no result given; [ ] = another dose, or the depositor's remark. This is a sample that favours compounds with a hit; in the whole collection about 7.5% have one here. Unless noted, the call rests on the fitted dose curve; in most records, active means well fitted curve in the direction sought with a large enough effect; inconclusive means small, poorly fitted or top-dose-only effect, or another doubt; inactive means no such curve, though single readings can be large; an effect the other way counts as inactive or inconclusive.
SMILES,RORg inh,TSHR antagonist,ELG1 repair inh,B2AR arrestin,Gal4-VP16 FLuc
Cc1ccsc1/C=N\NC(=O)c1n[nH]c2c1CCC2,4µM,0,?,0,7.1µM
C/C(=N\NC(=O)c1n[nH]c2c1CCC2)c1ccco1,8.91µM,0,?,0,12.6µM
Cc1c(N=C=O)cccc1N=C=O,0,-,-,-,0
CC(=O)Nc1ccc(S(=O)(=O)Nc2cccc(-c3csc(C)n3)c2)cc1,?,0,?,0,0
O=C(Nc1ccc(N2CCN(C(=O)c3ccc(Cl)cc3)CC2)cc1)c1ccc(Br)o1,0,0,21µM,0,0
CC(CC(C)(C)C)CP(=O)(O)CC(C)CC(C)(C)C (stereo not given),0,-,-,-,0
CCC1C(=O)C(CC)C(c2ccccc2)NC1c1ccccc1 (stereo not given),0.282µM,0,0,0,0
O=C(CCCl)N(Cc1nc2ccccc2c(=O)[nH]1)Cc1cccs1,11µM,0,0,0,0
O=C(Cc1ccccc1)N/N=C/c1ccc(-c2ccc([N+](=O)[O-])cc2)o1,0,0,0,0,0
CC(=O)NC(NC(=S)Nc1ccc(N=Nc2ccccc2C)cc1C)C(Cl)(Cl)Cl (stereo not given),0,0,0,0,0
Cc1cc(C)nc(/N=C(\N)N(Cc2ccccc2)Cc2ccccc2)n1,11µM,0,0,0,0
CS(=O)(=O)c1nc(-c2cccs2)cc(C(F)(F)F)n1,2µM,0,?,?,4.47µM
Cc1ccc(/C=N/NC(=O)c2cccc(S(=O)(=O)Nc3cccc(Cl)c3)c2)o1,12.6µM,0,0,0,?
CCc1nc(N(CC)CC)c2oc3ccccc3c2n1,14µM,0,?,0,?
CC(=O)c1cccc(NS(=O)(=O)c2ccc(C(=O)Nc3ccccc3)cc2)c1,?,0,0,0,10µM
COC1(c2ccccc2)NC(=S)NN=C1c1ccccc1 (stereo not given),11.2µM,0,0,0,?
O=C(O)c1ccc(S(=O)(=O)c2ccc3c(c2)C(=O)N(NC(=O)c2ccc(O)cc2)C3=O)cc1,6.31µM,0,0,0,10µM
COc1ccccc1CCn1c(=O)c(-c2ccccc2)nc2cncnc21,0,-,-,-,0
CCOc1ccc(S(=O)(=O)N(CC(=O)N2CCC(C(N)=O)CC2)c2ccc(F)cc2)cc1,0,0,0,0,0
Cc1cc(C)nc(N2CCCC(C(=O)Nc3ccc4nc(C)c(C)nc4c3)C2)n1 (stereo not given),0,0,12µM,0,0
O=C(COc1ccccc1)NNc1nc2c(F)cccc2s1,5.01µM,0,0,0,0
CNc1ncnc2ccc(-c3ccc4c(c3)OCO4)cc12,0,-,-,-,0
COc1ccc(S(=O)(=O)N(C)C)cc1NCC(=O)Nc1ccc(F)cc1F,0,0,0,0,0
O=C(N/N=C/c1cc([N+](=O)[O-])ccc1O)c1ccncc1,?,0,?,0,0
C=CCn1c(C)c(C(C)=O)cc(NC(=O)c2ccccc2)c1=O,0,0,0,0,0
SMILES,RORg inh,TSHR antagonist,ELG1 repair inh,B2AR arrestin,Gal4-VP16 FLuc
COc1ccc(-c2cc(=O)oc3c(C)c(OC(C)C(=O)NCc4ccccn4)ccc23)cc1 (stereo not given),0,0,?,0,0
C=C1CCC(=O)C(C)CCC2C1CC2(C)C (stereo not given),0,-,-,-,0
C=C(C)COc1ccc(-c2ncncc2-c2ccc(Br)cc2)c(O)c1,0,0,0,0,0
O=C(N/N=C\c1ccc([N+](=O)[O-])o1)c1cncc(Br)c1,?,0,16µM,0,?
CC(=O)N1CCC(=NNC(=O)c2cc3ccccc3cc2O)CC1,10µM,0,0,0,0
COc1cc(OC)c(S(=O)(=O)NC(C)C)cc1S(=O)(=O)NC(C)C,0,0,0,0,0
COc1cccc(CN2CC(C(=O)NCCCn3ccnc3C)CCC2=O)c1 (stereo not given),0,0,0,0,0
Clc1ccc(-c2nc(NCCCN3CCOCC3)c3ccccc3n2)cc1,0,0,23µM,0,0
O=C(CC(=O)c1c(F)cccc1Cl)c1ccccc1O,20µM,0,?,0,11.2µM
CCOc1ccc(CN2CCC(n3nccc3NC(=O)c3ccccc3OC)CC2)cc1,0,0,0,0,0
CS(=O)(=O)N1CCC2(CCN(c3ccccc3)CC2)CC1,0,-,-,-,0
C=CC[C@H](CC(=O)N(CCO)Cc1ccccc1)C(=O)N[C@@H](COC(=O)[C@@H](CC=C)Cc1ccc(F)cc1)Cc1c[nH]c2ccccc12,-,0,21µM,0,-
Cc1ccc(CSc2nccc(-c3c(C)nc4ccccn34)n2)cc1,?,0,15µM,0,0
NC(=O)C1CCN(c2nc(-c3cccc([N+](=O)[O-])c3)cs2)CC1,-,0,-,-,-
COc1ccc(CC(=O)NNC(=O)CSc2nc(C)c(C)c(=O)[nH]2)cc1,0,0,0,0,0
CCOC(=O)/C=C/C(=O)Nc1ccc(S(=O)(=O)Nc2c(C)cc(C)cc2C)cc1,0,0,?,0,0
O=C1[C@@H]2C[C@@H]3C[C@H]1C[C@@](O)(C3)C2,0,-,-,-,0
Cc1ccc(/C=N/NC(=O)c2ccccn2)s1,?,0,?,0,22µM
CN(Cc1cccnc1)C(=O)c1cc(S(=O)(=O)Nc2ccccc2F)ccc1Cl,-,0,0,0,-
CC(C)C[C@H](NC(=O)c1[nH]cnc1C(=O)Nc1ccc(CNC(=O)OC(C)(C)C)cc1)C(=O)OC(C)(C)C,3.2µM,0,?,0,8.9µM
CCNc1ncc2nc(C)c(=O)n(Cc3cccs3)c2n1,0,-,-,-,0
CCOC(=O)C(=O)Nc1cc([N+](=O)[O-])ccc1C,0,0,0,0,0
CC(=O)C(=O)O,0,-,-,-,0
c1ccc(-c2cn(-c3ccccc3)c3[n+]2CCCS3)cc1,0,0,21µM,0,0
O=C(Nc1ccccc1N1CCOCC1)C1=NN(c2ccccc2)C(=O)CC1,-,0,0,0,-
